Bioassay records deposited in PubChem by several laboratories.
Most compounds without a hit are left out; they make up all but 3.7% or so of the library.
Anthrax LF inh2: anthrax lethal factor protease inhibition | multiplex microsphere protease cleavage assay, LF | P15917 | 360,000 compounds, 0.12% hits | inhibition, % at 10 µM; note: plate controls were buffer without enzyme for full effect and enzyme alone for no effect
Target sequence (P15917 whole entry, looked up): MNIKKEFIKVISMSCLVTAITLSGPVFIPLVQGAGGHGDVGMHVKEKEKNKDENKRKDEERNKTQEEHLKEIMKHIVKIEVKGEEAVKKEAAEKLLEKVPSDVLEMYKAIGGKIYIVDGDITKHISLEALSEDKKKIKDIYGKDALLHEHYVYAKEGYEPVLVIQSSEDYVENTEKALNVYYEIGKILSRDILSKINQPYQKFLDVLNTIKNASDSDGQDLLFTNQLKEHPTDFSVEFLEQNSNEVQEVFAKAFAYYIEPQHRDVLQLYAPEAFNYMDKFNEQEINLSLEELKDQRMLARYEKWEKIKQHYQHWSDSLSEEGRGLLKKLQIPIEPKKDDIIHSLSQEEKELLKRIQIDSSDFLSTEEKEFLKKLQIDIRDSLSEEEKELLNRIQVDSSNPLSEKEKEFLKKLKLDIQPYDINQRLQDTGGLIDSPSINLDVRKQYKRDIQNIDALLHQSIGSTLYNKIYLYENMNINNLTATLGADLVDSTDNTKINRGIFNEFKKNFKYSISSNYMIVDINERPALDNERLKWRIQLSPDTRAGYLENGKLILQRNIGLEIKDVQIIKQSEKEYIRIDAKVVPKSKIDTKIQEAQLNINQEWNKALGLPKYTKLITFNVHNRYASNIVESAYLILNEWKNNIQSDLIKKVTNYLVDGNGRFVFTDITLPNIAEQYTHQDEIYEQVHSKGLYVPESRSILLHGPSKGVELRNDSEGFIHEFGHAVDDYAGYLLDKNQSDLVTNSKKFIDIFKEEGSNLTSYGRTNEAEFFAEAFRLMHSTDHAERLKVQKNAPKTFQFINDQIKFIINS
BoNT A protease: blocks Botulinum neurotoxin A light chain protease | AID 588499 | 360,000 compounds, 0.17% hits | multiplex microsphere protease substrate cleavage, flow cytometry | inhibition, % at 10 µM; note: plate controls were buffer without enzyme for full effect and enzyme alone for no effect
BoNT F protease: inhibitors of Botulinum neurotoxin F light chain protease | AID 588497 | 360,000 compounds, 0.22% hits | Multiplex microsphere protease cleavage assay, flow cytometry | inhibition, % at 10 µM; in the data active = inhibition above about 35%, passing the limit was not always enough; inconclusive = no clear call, values can overlap the other calls; note: plate controls were buffer without enzyme for full effect and enzyme alone for no effect
Autofluor counter: compound fluorescence in toxin protease inhibitor counterscreen | compound autofluorescence counterscreen, microsphere flow cytometry; active compounds read high | fluorescence intensity (concentration not given with the values) | 360,000 compounds, 3.1% hits | AID 624483; in the data active = fluorescence intensity above about 16000; inconclusive = no clear call, values can overlap the other calls
MazEF act: increases E. coli MazEF RNase cleavage of RNA | P0AE70 | FAM/BHQ RNA-DNA oligo cleavage fluorescence, 5 h | activation, % at 20 µM | 350,000 compounds, 0.32% hits; in the data active = activation above about 50%
BoNTA LC inh 1: BoNT/A light chain protease inhibition. shares compounds with BoNT F protease. multiplex microsphere protease assay, flow cytometry. inhibition, % at 10 µM. 720 compounds, 3% hits. AID 602139; in the data active = inhibition above about 32%
BoNT-F LC CP1: BoNT/F light chain protease inhibition. shares compounds with BoNT F protease. 720 tested, under 10 active. AID 602140. inhibition, % at 10 µM. multiplex microsphere protease cleavage assay, flow cytometry; call rule not given here
Anthrax LF CP1: Bacillus anthracis lethal factor protease inhibition; inhibition, % at 10 µM; multiplex microsphere protease cleavage assay, LF; shares compounds with BoNT F protease; 720 tested, under 10 active; call rule not given here
An asterisk follows results filed as active; ? = inconclusive; . = no result shown. Cut-off read from the data, not from the text of the source, unless noted: active = inhibition above about 30%; inconclusive = no clear call, values can overlap the other calls; inactive = below that.

SMILES	Anthrax LF inh2	BoNT A protease	BoNT F protease	Autofluor counter	MazEF act	BoNTA LC inh 1	BoNT-F LC CP1	Anthrax LF CP1
O=C1c2ccccc2C(=O)N1C1CCCCC1	50*	-3	?	3825	0	2	0	1
COc1cc([N+](=O)[O-])ccc1NC(=O)Cn1ccsc1=N	2	0	8	4237	2	.	.	.
Cc1ccc(S(N)(=O)=O)c(C)c1N1CCCC1=O	8	-1	4	3405	6	.	.	.
COC(=O)c1ccc(OC)c(-c2c(OC)cc(OC)cc2OC)c1	1	0	-2	9608	2	.	.	.
Cc1onc(-c2c(F)cccc2Cl)c1C(=O)OCC(=O)N(C)c1ccccc1	-9	0	-2	3924	-1	.	.	.
Cc1cccc2c1NC(C)CC2C (stereo not given)	40*	34*	6	2139	0	1	-2	-4
NC(=Nc1ccc(Cl)cc1)c1ccccc1	-2	-1	-1	4174	6	.	.	.
Cc1nnc(SCC(=O)Nc2ccc(N3CCOCC3)cc2)o1	0	1	42*	3798	-3	-1	-2	2
CCN(CC)C(=O)c1ccc(NC(=O)c2cccc(S(=O)(=O)N3CCN(Cc4ccccc4)CC3)c2)cc1	-4	57*	-3	?	-10	-3	-3	-1
NS(=O)(=O)c1cc([N+](=O)[O-])ccc1NCc1cccnc1	2	4	39*	4090	5	0	0	0
COc1cc(C(=O)NCc2ccc3[nH]c(C)cc3c2)cc(OC)c1OC	-36	53*	-70	2596	5	0	-12	-4
O=C(Nc1ccc2nc(-c3cccs3)c(-c3cccs3)nc2c1)NC1CC1	54*	83*	36*	6638	10	50*	-1	31*
CC(C)CCN(C(=O)c1csnn1)C(C(=O)NC1CCCC1)c1ccc(F)cc1 (stereo not given)	6	3	91*	3226	0	-1	-2	-7
COc1ccc(CCNC(=O)c2ccc3c(c2)OCO3)cc1	3	64*	2	5785	10	1	-2	2
CCOc1cc(C=O)ccc1OCCSc1ccc(C)cc1	-3	3	8	10538	-13	.	.	.
O=C(CCC(=O)OCC(F)(F)C(F)F)Nc1ccc(F)cc1F	-2	0	2	2481	2	.	.	.
CCn1c(=O)c(C(=O)Nc2cccnc2)c(O)c2ccccc21	4	5	40*	6137	-1	-2	-3	1
O=C(CCCc1nc2ccccc2s1)NCc1ccc(F)cc1	0	3	40*	1938	0	0	-3	-4
Cc1ccccc1OCC(=O)Nc1nnc(C2CCCCC2)s1	-2	-1	47*	2965	-7	-1	-3	-2
CC(=O)c1c(C)nc(-c2ccc(Cl)cc2)nc1N	1	5	50*	2357	1	5	24	5
Clc1cccc(OCc2nc(-c3ccncc3)no2)c1	-2	4	44*	2544	-7	1	-5	1
Cc1c(Cl)cccc1Nc1ccccc1C(=O)O	-2	-1	6	4019	-1	.	.	.
O=C(NCCOc1ccccc1)C1CCC(=O)N(CCN2CCOCC2)C1 (stereo not given)	-1	2	-2	5786	14	.	.	.
COc1cc(C(=O)NCCC2=CCCCC2)ccc1OCc1c(C)noc1C	-5	-1	-1	3076	1	.	.	.
COc1cc2c(cc1NC(=O)CCCN1C(=O)CCC1=O)oc1ccccc12	-2	0	-8	2678	1	.	.	.
COc1ccc(-c2cnc3n2CCCCC3)cc1	9	5	42*	3877	3	-1	-1	1
CCOC(=O)c1cc(CC)sc1NC(=O)c1cc([N+](=O)[O-])ccc1N1CCOCC1	-11	1	4	8418	1	.	.	.
O=C(Nc1ccc(CN2CCOCC2)cc1)c1ccc(F)cc1	1	0	35*	3717	2	0	-3	3
CN(C)c1nc(Nc2ccc(F)cc2)nc(Oc2ccc(F)cc2)n1	-90	57*	-254	1636	11	-1	-4	-1
O=[N+]([O-])c1ccc(S(=O)(=O)NN=CCCc2ccccc2)cc1	4	1	-7	3268	22	.	.	.
